Measured values from the supplement of paper PMC6522484.
± gives the standard deviation of the averaged measurements.

Key:
[1] = tested on: DLD1; assay: cell viability (CellTiter-Glo) relative to plate median (fraction of plate median); higher = more viable cells; details: 10 µM, treatment time 24 h
How it was run: (§1)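 Each value averages two independent replicates in which the well signal was normalised to the plate median (webcellHTS2, additive, without log transformation). The signal was firefly luciferase or CellTiterGlo luminescence, read on parallel plates with a Tecan F500. The cells were colorectal cancer lines with stable lentiviral TCF/Wnt firefly luciferase reporters in 384-well plates, dosed 24 h after seeding with kinase inhibitor library compounds at a final 10 µM for 24 h.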

[2] = tested on: HCT116; assay: as above; details: 10 µM; treatment time 24 h; reporter: TCF4/Wnt
How it was run: as §1

[3] = tested on: SW480; assay: as above; details: 10 µM; treatment time 24 h; reporter: 7TFP
How it was run: as §1

[4] = tested on: DLD1; assay: TCF/Wnt firefly luciferase reporter signal relative to plate median (fraction of plate median); higher = higher Wnt reporter signal; details: 10 µM, treatment time 24 h
How it was run: as §1

[5] = tested on: HCT116; assay: as above; details: 10 µM; treatment time 24 h; reporter: TCF4/Wnt
How it was run: as §1

[6] = tested on: SW480; assay: as above; details: 10 µM; treatment time 24 h; reporter: 7TFP
How it was run: as §1

SMILES	cell viability ([1]; reporter: 7TFP)	cell viability ([1]; reporter: TCF4/Wnt)	cell viability [2]	cell viability [3]	TCF/Wnt firefly luciferase reporter signal ([4]; reporter: 7TFP)	TCF/Wnt firefly luciferase reporter signal ([4]; reporter: TCF4/Wnt)	TCF/Wnt firefly luciferase reporter signal [5]	TCF/Wnt firefly luciferase reporter signal [6]
C=CC(=O)Nc1cccc(Oc2nc(Nc3ccc(N4CCN(C)CC4)cc3)ncc2Cl)c1	0.968 ± 0.045	1.045 ± 0.0071	0.894 ± 0.16	1.07 ± 0.085	0.79 ± 0.067	0.969 ± 0.12	1.18 ± 0.42	0.834 ± 0.39
CN(C)C/C=C/C(=O)Nc1cc2c(Nc3ccc(F)c(Cl)c3)ncnc2cc1O[C@H]1CCOC1 [Afatinib (BIBW2992)]	0.916 ± 0.074	0.843 ± 0.0092	0.635 ± 0.19	1.18 ± 0.042	0.292 ± 0.089	0.407 ± 0.0014	0.131 ± 0.091	0.447 ± 0.19
FC(F)(F)c1ccc(Nc2nc3ccc(Oc4ccnc(-c5ncc(C(F)(F)F)[nH]5)c4)cc3[nH]2)cc1 [Raf265 derivative]	1.1	1.07 ± 0.014	1.2 ± 0.21	0.975 ± 0.12	1.11 ± 0.085	1.16 ± 0.085	0.912 ± 0.28	0.81 ± 0.44
COc1cc(Nc2c(C#N)cnc3cc(OCCCN4CCN(C)CC4)c(OC)cc23)c(Cl)cc1Cl [Bosutinib (SKI-606)]	0.869 ± 0.034	0.9025 ± 0.0021	0.864 ± 0.016	0.995 ± 0.035	0.4675 ± 0.0035	0.534 ± 0.021	0.242 ± 0.22	0.648 ± 0.23
S=C(NCc1ccc2c(c1)OCO2)N1CCN(c2ncnc3c2oc2ccccc23)CC1 [Amuvatinib (MP-470)]	0.997 ± 0.047	1.03 ± 0.091	1.15 ± 0.17	0.869 ± 0.013	1.07 ± 0.092	1.23 ± 0.057	1.13 ± 0.29	0.953 ± 0.12
COc1cc2c(N3CCN(C(=O)Nc4ccc(OC(C)C)cc4)CC3)ncnc2cc1OCCCN1CCCCC1 [Tandutinib (MLN518)]	1.09 ± 0.05	1.1 ± 0.085	1.09 ± 0.028	1.11	0.956 ± 0.12	1.03 ± 0.028	1.08 ± 0.035	1.33 ± 0.05
CO[C@H]1C[C@@H]2CC[C@@H](C)[C@@](O)(O2)C(=O)C(=O)N2CCCC[C@H]2C(=O)O[C@H]([C@H](C)C[C@@H]2CC[C@@H](OC(=O)C(C)(CO)CO)[C@H](OC)C2)CC(=O)[C@H](C)/C=C(\C)[C@@H](O)[C@@H](OC)C(=O)[C@H](C)C[C@H](C)/C=C/C=C/C=C/1C [Temsirolimus (Torisel)]	1.135 ± 0.0071	1.115 ± 0.0071	1.125 ± 0.0071	0.934 ± 0.0028	1.08 ± 0.085	0.995 ± 0.078	1.165 ± 0.0071	0.951 ± 0.11
COc1cc(OC)c(/C=C/S(=O)(=O)Cc2ccc(OC)c(NCC(=O)O)c2)c(OC)c1	0.988 ± 0.074	1.01 ± 0.025	0.631 ± 0.14	1.04	0.726 ± 0.011	0.772 ± 0.0014	0.198 ± 0.013	0.694 ± 0.069
COc1ccc(COc2cc3oc(=O)c4cc(C(C)O)ccc4c3cc2OC)cc1 (stereo not drawn) [Palomid 529]	1.08 ± 0.028	1.09 ± 0.021	1.12 ± 0.092	0.877 ± 0.044	1.1 ± 0.021	1.16 ± 0.099	1.2 ± 0.37	1.07 ± 0.099
Clc1ccc(C2(c3ccc(-c4cn[nH]c4)cc3)CCNCC2)cc1	1.01 ± 0.025	1.08 ± 0.028	1.03 ± 0.13	1.15 ± 0.057	1.13 ± 0.13	0.883 ± 0.11	0.871 ± 0.024	1.33 ± 0.021
NC1(Cc2ccc(Cl)cc2)CCN(c2ncnc3[nH]ccc23)CC1	1.18 ± 0.05	1.105 ± 0.0071	0.787 ± 0.073	1.02 ± 0.035	1.03 ± 0.045	0.886 ± 0.078	1.02 ± 0.32	1.01 ± 0.11
